DSG3 Ab inh = inhibitors of pemphigus antibody binding to human desmoglein-3 | P32926 | DSG3-coupled beads, scFv-anti-DSG3-GFP binding, flow cytometry; stronger effect = lower value | binding (percent of control), % at 10 µM | AID 588358 | hit rate 0.48% among 310,000;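 active means binding more than 3 SD below its plate's average and above zero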
M18AAP inhibitor = blocks P. falciparum M18 aspartyl aminopeptidase | recombinant PfM18AAP, H-Glu-NHMec fluorogenic cleavage | hit rate 1.2% among 290,000 | AID 1822 | inhibition, % at 7.35 µM;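 active means inhibition above the campaign mean inhibition over all tested compounds plus 3 SD, cut at about 28% in these data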;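 further: 0% = plate median of test compound wells and 100% = 2 mM ZnCl2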
PAFAH1B3 inh = PAFAH1B3 (human) inhibition; AID 492972; inhibition, % at 3.39 µM; hit rate 0.28% among 340,000; recombinant PAFAH1B3, FP-rhodamine probe, fluorescence polarization;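 active means inhibition above the screen-wide average of all tested compounds plus 3 SD, cut at about 25% in these data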;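 further: 0% = enzyme with DMSO only and 100% = wells lacking PAFAH1B3 protein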
PAFAH2 FP inh = inhibitors of human PAFAH2; Q99487; recombinant PAFAH2, FP-rhodamine activity probe, fluorescence polarization; inhibition, % at 3.39 µM; hit rate 0.99% among 340,000;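 active means inhibition above the mean over all tested compounds plus 3 SD, cut at about 30% in these data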;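 further: inhibitors block probe labeling of enzyme so polarization drops; 0% = enzyme with DMSO and 100% = wells lacking PAFAH2 protein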
PAFAH1B2 inh = inhibitors of human PAFAH1B2; hit rate 1.2% among 340,000; inhibition, % at 3.39 µM; recombinant PAFAH1B2, FP-rhodamine activity probe, fluorescence polarization; P68402;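 active means inhibition above the mean of all tested compounds plus 3 SD, cut at about 24% in these data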;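 further: 0% = enzyme with DMSO and 100% = wells lacking PAFAH1B2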
pPAFAH inh = pPAFAH (human) enzyme inhibition; Q13093; recombinant pPAFAH, FP-rhodamine probe fluorescence polarization; inhibition, % at 3.39 µM; hit rate 1.5% among 330,000;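 active means inhibition above the mean inhibition across the screen plus 3 SD, cut at about 25% in these data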;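 further: inhibitors block binding of the rhodamine activity-based probe so polarization drops; 0% = enzyme with DMSO and 100% = wells lacking pPAFAH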
Target sequence (Q13093 whole entry, looked up): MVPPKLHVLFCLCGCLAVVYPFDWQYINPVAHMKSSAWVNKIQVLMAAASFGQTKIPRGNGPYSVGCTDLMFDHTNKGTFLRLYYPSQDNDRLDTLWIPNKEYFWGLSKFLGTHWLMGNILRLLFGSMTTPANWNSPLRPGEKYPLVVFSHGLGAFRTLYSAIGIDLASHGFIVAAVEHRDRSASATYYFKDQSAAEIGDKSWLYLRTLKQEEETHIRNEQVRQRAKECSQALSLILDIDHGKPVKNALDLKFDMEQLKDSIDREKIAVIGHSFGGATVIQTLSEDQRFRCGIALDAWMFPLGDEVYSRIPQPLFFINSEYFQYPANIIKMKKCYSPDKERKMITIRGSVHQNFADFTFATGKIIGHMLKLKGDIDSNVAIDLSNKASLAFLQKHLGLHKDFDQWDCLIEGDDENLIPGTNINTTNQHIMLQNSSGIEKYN
* hit, by the source's call. Sampled rows, rich in hits. Any-hit rate of the full collection: about 3.8%.

How did O=C(c1ccccn1)N1CCCC(N2CCN(c3ccc(F)cc3)CC2)C1 (stereo unspecified) do in these assays?
DSG3 Ab inh: 93; M18AAP inhibitor: -1; PAFAH1B3 inh: 3; PAFAH2 FP inh: -2; PAFAH1B2 inh: 3; pPAFAH inh: 4

What do the screens show for `CC1CCCC(NC(=O)COC(=O)c2ccccc2NC(=O)c2ccco2)C1C` (stereo unspecified)?
DSG3 Ab inh: 95; M18AAP inhibitor: -4; PAFAH1B3 inh: 3; PAFAH2 FP inh: -10; PAFAH1B2 inh: -5; pPAFAH inh: 3

How did O=S1(=O)CCOC[C@H](c2ccccc2)N1Cc1cccc(Cl)c1 do in these assays?
DSG3 Ab inh: 99; M18AAP inhibitor: -9; PAFAH1B3 inh: -1; PAFAH2 FP inh: 4; PAFAH1B2 inh: 29*; pPAFAH inh: 6

What do the screens show for `CCCCOc1ccc(C(=O)Nc2ccc(S(=O)(=O)Nc3onc(C)c3C)cc2)cc1`?
M18AAP inhibitor: -2; PAFAH1B3 inh: 8; PAFAH2 FP inh: -2; PAFAH1B2 inh: 2; pPAFAH inh: 6

How did O=C(NCC(c1ccco1)N1CCCCC1)c1ccc(COc2ccc(Cl)cc2)cc1 (stereo unspecified) do in these assays?
DSG3 Ab inh: 123; PAFAH1B3 inh: 6; PAFAH2 FP inh: -4; PAFAH1B2 inh: 31*

How did CCN(CC)S(=O)(=O)c1cc(C(=O)OCC(=O)Nc2cccc(C)c2C)ccc1F do in these assays?
DSG3 Ab inh: 99; M18AAP inhibitor: -9; PAFAH1B3 inh: 10; PAFAH2 FP inh: 24; PAFAH1B2 inh: 0; pPAFAH inh: 23

What do the screens show for `Cc1c(-c2ccc(Cl)cc2)oc(=O)c2c(N)n(-c3ccccc3)nc12`?
DSG3 Ab inh: -17*; M18AAP inhibitor: 4; PAFAH1B3 inh: -2; PAFAH2 FP inh: 4; PAFAH1B2 inh: 4; pPAFAH inh: 12

How did COc1cc(NS(=O)(=O)c2ccc(C)cc2)c2ncccc2c1 do in these assays?
DSG3 Ab inh: 73; M18AAP inhibitor: 4; PAFAH1B3 inh: 7; PAFAH2 FP inh: 9; PAFAH1B2 inh: 6; pPAFAH inh: 7

Results for Cc1ccc(S(=O)(=O)NC(CC(=O)NCC2CCCO2)c2ccccc2)cc1 (stereo unspecified) ?
M18AAP inhibitor: 0; PAFAH1B3 inh: 4; PAFAH2 FP inh: 0; PAFAH1B2 inh: 12; pPAFAH inh: -1

What do the screens show for `C/C(=N/NC(=O)CN1CCN(S(=O)(=O)c2ccc(Br)cc2)CC1)c1ccco1`?
DSG3 Ab inh: 96; M18AAP inhibitor: 4; PAFAH1B3 inh: 4; PAFAH2 FP inh: 4; PAFAH1B2 inh: 27*; pPAFAH inh: 3

What do the screens show for `CC1Sc2ccc(S(=O)(=O)CCC(=O)Nc3ccccn3)cc2NC1=O` (stereo unspecified)?
DSG3 Ab inh: 106; M18AAP inhibitor: 29*; PAFAH1B3 inh: 2; PAFAH2 FP inh: -4; PAFAH1B2 inh: 4; pPAFAH inh: 2

How did Cc1[nH]c2ccccc2c1SCc1nnc(SCc2ccccc2)n1C do in these assays?
DSG3 Ab inh: 106; M18AAP inhibitor: 0; PAFAH1B3 inh: 7; PAFAH2 FP inh: 22; PAFAH1B2 inh: 4; pPAFAH inh: 7

What do the screens show for `CCN(C(=O)COC(=O)c1cc(Cl)ccc1OC)c1c(N)n(Cc2ccccc2)c(=O)[nH]c1=O`?
DSG3 Ab inh: 101; PAFAH1B3 inh: 2; PAFAH2 FP inh: 3; PAFAH1B2 inh: 4; pPAFAH inh: -2

What do the screens show for `O=C1CC(/C=C/c2ccco2)=Nc2ccccc2N1`?
DSG3 Ab inh: 103; M18AAP inhibitor: 12; PAFAH1B3 inh: 10; PAFAH2 FP inh: 7; PAFAH1B2 inh: 6; pPAFAH inh: 26*

How did COc1cccc(C2CC(=O)Nc3cc4c(cc32)CCC4)c1 (stereo unspecified) do in these assays?
DSG3 Ab inh: 104; M18AAP inhibitor: 1; PAFAH1B3 inh: 4; PAFAH2 FP inh: -1; PAFAH1B2 inh: 0; pPAFAH inh: 32*

How did COc1ccc(C(=O)NNC(=O)C23CC4CC(CC(C4)C2)C3)cc1OC do in these assays?
PAFAH1B3 inh: 2; PAFAH2 FP inh: 9; PAFAH1B2 inh: 7; pPAFAH inh: 0

Results for COc1cc(NC(=O)Cc2ccc(S(=O)(=O)N3CCOCC3)s2)c(OC)cc1Cl ?
DSG3 Ab inh: 101; PAFAH1B3 inh: 2; PAFAH2 FP inh: 15; PAFAH1B2 inh: 2; pPAFAH inh: 7

Results for CN(CC(=O)Nc1ccc(Cl)cc1)CC(=O)N1CCc2ccccc21 ?
DSG3 Ab inh: 106

Results for Cc1cccc(C2=NN(c3ccc(Br)cc3)[C@@H](C(=O)N3CCOC3=O)[C@@H]2c2ccc(F)cc2)c1 ?
DSG3 Ab inh: 106; M18AAP inhibitor: 1; PAFAH1B3 inh: 6; PAFAH2 FP inh: -2; PAFAH1B2 inh: -7; pPAFAH inh: 30*
